Experiment [1] in a line: qHTS assay to identify aromatase inhibitors - cell viability counter screen (AID 743084).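 Also: cells stimulated with testosterone during compound exposure; nearly all actives have a fitted effect of over 55% in size.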 Also: potency is read from the fitted curve at half-maximal effect. Background: In qHTS, concentration-response curves come from the screen itself.
Experiment [2] has as its target Aryl hydrocarbon receptor (Homo sapiens) (UniProt P35869). In words: qHTS assay to identify small molecule that activate the aryl hydrocarbon receptor (AhR) signaling pathway (AID 743085).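 Also: HG2L7.5c1 human HepG2 liver cells with stably integrated DRE-driven firefly reporter; series mostly up to about 70 µM; nearly all actives have a fitted effect of over 15% in size.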 In outline: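 Luminescence (ONE-Glo) from a dioxin-responsive-element luciferase reporter in HG2L7.5c1 HepG2 cells after 24 hr compound exposure at 37C; viability measured by CellTiter-Fluor fluorescence beforehand.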

Experiment [3] is described as follows: qHTS assay to identify small molecule that activate the aryl hydrocarbon receptor (AhR) signaling pathway - cell viability counter screen (AID 743086). Also: nearly all actives have a fitted effect of over 45% in size. Also: potency is read from the fitted curve at half-maximal effect. In a few lines: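 Cytotoxicity counter screen: CellTiter-Fluor signal (30 min, 37 C) in 4000 HepG2 cells/well carrying the DRE-luciferase reporter, following 24 h compound exposure at 37 C.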
The target of experiment [4] is Peroxisome proliferator-activated receptor gamma (Homo sapiens) (UniProt P37231). In words: qHTS assay to identify small molecule agonists of the peroxisome proliferator-activated receptor gamma (PPARg) signaling pathway (AID 743094; active = well fitted activation curve with a large enough effect in the signal ratio in the repeat runs, not every such curve was filed as active; the % refers to the signal ratio). In a few lines: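 GeneBLAzer PPARg UAS-bla HEK293H cells carrying a stably integrated beta-lactamase reporter were pre-incubated 5 h at 37C, then exposed to compounds in DMSO for 17 h at 37C; LiveBLAzer B/G FRET substrate was added for 1 h at room temperature and fluorescence read.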
Peroxisome proliferator-activated receptor gamma (Homo sapiens), sequence (P37231 whole entry, looked up): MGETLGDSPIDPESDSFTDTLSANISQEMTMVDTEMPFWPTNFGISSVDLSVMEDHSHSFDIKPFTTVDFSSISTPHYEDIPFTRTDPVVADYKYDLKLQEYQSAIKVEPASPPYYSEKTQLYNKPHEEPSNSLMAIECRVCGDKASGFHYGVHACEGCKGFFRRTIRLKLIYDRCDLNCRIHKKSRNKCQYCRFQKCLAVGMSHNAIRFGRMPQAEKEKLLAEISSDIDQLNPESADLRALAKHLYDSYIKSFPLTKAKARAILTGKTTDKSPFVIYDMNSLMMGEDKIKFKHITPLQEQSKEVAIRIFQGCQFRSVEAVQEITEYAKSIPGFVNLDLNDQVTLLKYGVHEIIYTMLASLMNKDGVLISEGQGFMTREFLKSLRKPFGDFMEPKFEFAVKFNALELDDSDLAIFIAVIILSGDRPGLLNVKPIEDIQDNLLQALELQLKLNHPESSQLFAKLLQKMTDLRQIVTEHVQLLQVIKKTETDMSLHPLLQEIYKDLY

Experiment [5] has the same target. In words: qHTS assay to identify small molecule antagonists of the peroxisome proliferator-activated receptor gamma (PPARg) signaling pathway (AID 743191; calls by dose curve; also: nearly all actives have a fitted effect of over 30% in size; also: potency is read from the fitted curve at half-maximal effect). In a few lines:
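Beta-lactamase reporter under UAS control in HEK293H PPARg-bla cells; compound treatment 17 h at 37C. Read-out: fluorescence intensity after 1 h room-temperature incubation with LiveBLAzer B/G FRET substrate.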

The nature of experiment [6]: qHTS assay to identify small molecule antagonists of the peroxisome proliferator-activated receptor gamma (PPARg) signaling pathway - cell viability counter screen (AID 743194). Also: nearly all actives have a fitted effect of over 55% in size. The note with it: Potency: co-treated with 50 nM rosiglitazone unless noted. In a few lines:
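Viability was measured as CellTiter-Glo luminescence in GeneBLAzer PPARg UAS-bla HEK293H cells. These cells had been exposed 17 h at 37 C to compounds together with rosiglitazone at 50 nM final, with the beta-lactamase readout taken in the same wells.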

Experiment [7] is described as follows: qHTS assay for small molecule agonists of the antioxidant response element (ARE) signaling pathway (AID 743202; active = well fitted activation curve with a large enough effect in the signal ratio in the repeat runs, not every such curve was filed as active; the % refers to the signal ratio; also: potency is read from the fitted curve at half-maximal effect). In outline:
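An ARE-responsive beta-lactamase gene stably integrated in HepG2 cells serves as reporter. After 5 h plating and 16 h compound incubation at 37 C, fluorescence of the B/G FRET substrate was measured.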

A short description of experiment [8]: qHTS assay for small molecule agonists of the antioxidant response element (ARE) signaling pathway - cell viability counter screen (AID 743203; calls by dose curve; also: nearly all actives have a fitted effect of over 55% in size; also: potency is read from the fitted curve at half-maximal effect). In outline:
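CellSensor ARE-bla HepG2 cells, 2,000 per well, rested 5 hrs at 37C/5% CO2, then exposed to compound in DMSO for 16 hrs; viability read as CellTiter-Glo luminescence after 30 min at room temperature, in the reporter wells.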

Experiment [9] in a line: qHTS assay for small molecule activators of the heat shock response signaling pathway - cell viability counter screen (AID 743209). Also: nearly all actives have a fitted effect of over 50% in size. In a few lines:
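CellSensor HSE-bla HeLa cells, plated overnight at 37 C/5% CO2, were exposed to compounds in DMSO for 5 h at 37 C. Viability was then read in the same wells by CellTiter-Glo luminescence after 30 min at room temperature.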

A short description of experiment [10]: qHTS assay for small molecule activators of the heat shock response signaling pathway (AID 743210; active = well fitted activation curve with a large enough effect in the signal ratio in the repeat runs, with a control signal flat, not every such curve was filed as active; the % refers to the signal ratio; also: potency is read from the fitted curve at half-maximal effect;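 as to activation: HeLa cells with beta-lactamase reporter driven by heat shock elements; series mostly up to about 63 µM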). In a few lines: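 In HSE-bla HeLa cells, 5 h compound incubation (37 C) precedes addition of LiveBLAzer B/G substrate; after 2.5 h at room temperature, fluorescence intensity indicates reporter induction.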
Experiment [11] is described as follows: qHTS assay to identify small molecule agonists of the peroxisome proliferator-activated receptor delta (PPARd) signaling pathway - cell viability counter screen (AID 743211). Also: nearly all actives have a fitted effect of over 55% in size. In outline: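 Viability was measured as CellTiter-Glo luminescence (30 min, room temperature) in the same wells as the beta-lactamase readout. GeneBLAzer PPARd UAS-bla HEK293H cells received compound after 5 h plating and were incubated 17 h at 37 C.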

Experiment [12] has as its target Peroxisome proliferator-activated receptor delta (Homo sapiens) (UniProt Q03181). As to the kind of experiment: qHTS assay to identify small molecule agonists of the peroxisome proliferator-activated receptor delta (PPARd) signaling pathway (AID 743212; calls by dose curve). In outline:
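HEK293H UAS-bla reporter cells, human PPARd system; compounds delivered in DMSO after 5 h plating, then at 37 C. Beta-lactamase FRET read, 2 h RT substrate step.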

The nature of experiment [13]: qHTS assay to identify small molecule antagonists of the peroxisome proliferator-activated receptor delta (PPARd) signaling pathway - cell viability counter screen (AID 743213). Also: nearly all actives have a fitted effect of over 50% in size. In outline: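 Cytotoxicity counter screen: CellTiter-Glo luminescence read 30 min after addition, in the same wells as the reporter assay. There, PPARd UAS-bla HEK293H cells (3000/well) were treated 17 h at 37 C with compound and 300 nM L165041.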

The target in experiment [14] is Peroxisome proliferator-activated receptor delta (Homo sapiens) (UniProt Q03181). In words: qHTS assay to identify small molecule antagonists of the peroxisome proliferator-activated receptor delta (PPARd) signaling pathway (AID 743215; active = well fitted inhibition curve with a large enough effect in the signal ratio in the repeat runs, not every such curve was filed as active; the % refers to the signal ratio;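 also: cells stimulated with agonist L165041 at 300 nM final during compound exposure; series mostly up to about 62 µM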). In a few lines: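 PPARd UAS-bla HEK293H cells were pre-incubated 5 h at 37 C, then given test compounds in DMSO plus agonist L165041 (300 nM final). After 17 h at 37 C, beta-lactamase FRET substrate was added; fluorescence read after 2 h at room temperature.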
Peroxisome proliferator-activated receptor delta (Homo sapiens), sequence (Q03181 whole entry, looked up): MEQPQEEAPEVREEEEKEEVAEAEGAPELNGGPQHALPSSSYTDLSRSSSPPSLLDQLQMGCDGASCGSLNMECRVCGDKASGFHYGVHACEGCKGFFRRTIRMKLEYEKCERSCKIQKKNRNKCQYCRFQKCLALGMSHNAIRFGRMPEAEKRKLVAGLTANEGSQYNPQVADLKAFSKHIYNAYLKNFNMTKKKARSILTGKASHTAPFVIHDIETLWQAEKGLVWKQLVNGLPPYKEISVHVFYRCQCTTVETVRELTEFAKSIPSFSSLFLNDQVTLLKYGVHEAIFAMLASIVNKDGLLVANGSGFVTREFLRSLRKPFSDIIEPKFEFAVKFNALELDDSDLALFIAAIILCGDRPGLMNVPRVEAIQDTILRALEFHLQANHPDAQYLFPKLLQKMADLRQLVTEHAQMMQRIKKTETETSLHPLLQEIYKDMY

Experiment [15] can be described thus: qHTS assay to identify small molecule antagonists of the farnesoid-X-receptor (FXR) signaling pathway - cell viability counter screen (AID 743221; active = well fitted cell-killing curve with a large enough effect in the repeat runs, not every such curve was filed as active; also: nearly all actives have a fitted effect of over 50% in size). In outline:
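Cytotoxicity counter screen run in the FXR-bla reporter wells: HEK 293T cells exposed to compound with 50 uM (final) chenodeoxycholic acid for 16 h, 37 C, then viability measured by CellTiter-Glo luminescence after 30 min, room temperature.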

The target of experiment [16] is Vitamin D3 receptor (Homo sapiens) (UniProt P11473). As to the kind of experiment: qHTS assay to identify small molecule agonists of the vitamin D receptor (VDR) signaling pathway (AID 743222; calls by dose curve). In a few lines:
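VDR-bla cells were plated 4 h at 37C/5% CO2, then exposed to compounds in DMSO for 16 h. After LiveBLAzer B/G FRET substrate addition and 2 h at room temperature, beta-lactamase reporter fluorescence was read.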

For experiment [17] the target is unchanged. As to the kind of experiment: qHTS assay to identify small molecule antagonists of the vitamin D receptor (VDR) signaling pathway (AID 743223; active = well fitted inhibition curve with a large enough effect in the signal ratio in the repeat runs, not every such curve was filed as active; the % refers to the signal ratio). In outline: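 Antagonist mode: compound added to VDR-bla cells alongside agonist 1alpha,25-dihydroxyvitamin D3 (3 nM final), incubation 16 h at 37C. Read-out is LiveBLAzer FRET fluorescence, 2 h at room temperature.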

Experiment [18] concerns the target Bile acid receptor (Homo sapiens) (UniProt Q96RI1). As to the kind of experiment: qHTS assay to identify small molecule agonists of the farnesoid-X-receptor (FXR) signaling pathway (AID 743220; active = well fitted activation curve with a large enough effect in the signal ratio in the repeat runs, not every such curve was filed as active; the % refers to the signal ratio). In outline: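 Beta-lactamase reporter under UAS control in GeneBLAzer FXR HEK 293T cells (5000/well) measured with LiveBLAzer FRET substrate after 2 h at room temperature. Compound exposure lasted 16 h at 37C.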

Experiment [19] in a line: qHTS assay to identify small molecule agonists of the farnesoid-X-receptor (FXR) signaling pathway - cell viability counter screen (AID 743218). Also: nearly all actives have a fitted effect of over 45% in size. In a few lines: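 FXR-UAS-bla HEK 293T cells, plated 5 h at 37 C, were exposed to compounds for 16 h at 37 C. CellTiter-Glo was then added to the same wells as the bla readout; luminescence read after 30 min at room temperature.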

“And” between values parts separate entries of the source, which are not always exact repeats. Equal entries are not always repeated. Records with an inconclusive call do not appear. A structure can be active in one record and inactive in another. The source made the active and inactive calls. Unless noted, calls follow the shape of the dose curve; as a rule, active = well fitted curve in the direction sought with a large enough effect in the repeat runs; inconclusive = weak or mixed curves; inactive = no such curve, though single readings can be large; an effect the other way counts as inactive or inconclusive.

Aryl hydrocarbon receptor (Homo sapiens), sequence (P35869 whole entry, looked up): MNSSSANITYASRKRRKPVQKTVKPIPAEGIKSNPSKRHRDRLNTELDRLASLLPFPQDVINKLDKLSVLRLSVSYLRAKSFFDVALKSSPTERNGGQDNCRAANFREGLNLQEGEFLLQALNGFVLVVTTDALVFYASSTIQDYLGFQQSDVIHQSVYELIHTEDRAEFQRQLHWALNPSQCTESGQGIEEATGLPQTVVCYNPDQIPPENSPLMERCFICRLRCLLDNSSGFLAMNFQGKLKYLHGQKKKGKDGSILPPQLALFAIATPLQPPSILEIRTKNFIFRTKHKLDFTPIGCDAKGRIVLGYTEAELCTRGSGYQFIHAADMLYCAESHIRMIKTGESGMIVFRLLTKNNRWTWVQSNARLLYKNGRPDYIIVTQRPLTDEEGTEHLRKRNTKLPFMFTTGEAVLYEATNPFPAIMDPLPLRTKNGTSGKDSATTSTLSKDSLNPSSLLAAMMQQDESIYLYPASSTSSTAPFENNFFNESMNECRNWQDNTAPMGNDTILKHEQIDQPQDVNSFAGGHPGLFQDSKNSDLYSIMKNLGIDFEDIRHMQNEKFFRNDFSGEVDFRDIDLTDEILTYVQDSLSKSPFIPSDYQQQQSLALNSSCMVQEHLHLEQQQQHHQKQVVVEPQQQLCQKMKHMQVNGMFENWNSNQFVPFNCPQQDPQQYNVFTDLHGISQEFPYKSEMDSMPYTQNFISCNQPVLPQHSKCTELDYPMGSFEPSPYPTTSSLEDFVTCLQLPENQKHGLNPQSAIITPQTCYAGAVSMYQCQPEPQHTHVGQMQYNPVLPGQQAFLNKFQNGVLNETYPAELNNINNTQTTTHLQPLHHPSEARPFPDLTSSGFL
Vitamin D3 receptor (Homo sapiens), sequence (P11473 whole entry, looked up): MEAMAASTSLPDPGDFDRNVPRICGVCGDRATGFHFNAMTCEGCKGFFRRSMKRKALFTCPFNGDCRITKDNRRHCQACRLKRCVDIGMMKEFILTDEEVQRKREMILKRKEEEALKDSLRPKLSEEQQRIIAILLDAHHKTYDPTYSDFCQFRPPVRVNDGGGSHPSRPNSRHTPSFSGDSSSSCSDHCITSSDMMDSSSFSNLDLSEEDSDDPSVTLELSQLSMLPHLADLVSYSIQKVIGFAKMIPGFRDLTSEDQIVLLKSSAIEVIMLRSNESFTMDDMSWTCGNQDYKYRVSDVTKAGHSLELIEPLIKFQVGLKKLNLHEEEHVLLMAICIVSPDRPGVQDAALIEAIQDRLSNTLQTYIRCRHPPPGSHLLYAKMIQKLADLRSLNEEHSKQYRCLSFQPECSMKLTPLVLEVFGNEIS
Bile acid receptor (Homo sapiens), sequence (Q96RI1 whole entry, looked up): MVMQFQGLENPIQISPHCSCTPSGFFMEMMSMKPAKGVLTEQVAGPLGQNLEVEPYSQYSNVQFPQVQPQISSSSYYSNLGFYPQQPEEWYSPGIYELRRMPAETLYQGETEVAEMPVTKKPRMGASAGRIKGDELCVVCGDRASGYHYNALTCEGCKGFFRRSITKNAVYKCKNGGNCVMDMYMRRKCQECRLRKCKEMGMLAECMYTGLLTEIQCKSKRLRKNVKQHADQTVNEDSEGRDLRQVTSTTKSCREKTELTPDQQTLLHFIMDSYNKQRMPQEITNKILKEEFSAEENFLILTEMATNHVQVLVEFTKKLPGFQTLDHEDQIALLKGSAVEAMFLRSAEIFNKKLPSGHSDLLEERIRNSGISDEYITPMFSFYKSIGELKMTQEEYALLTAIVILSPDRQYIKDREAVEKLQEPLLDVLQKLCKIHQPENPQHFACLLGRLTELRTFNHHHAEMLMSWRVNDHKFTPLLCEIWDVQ

For `CC(O)CCO` (configuration not stated), the Potency result in experiment [1], in experiment [2], in experiment [3], in experiment [4], in experiment [5] and in experiment [6] was “inactive” throughout. Further, the Potency entry in experiment [7], in experiment [8], in [9], in experiment [10], in [11] and in [12] was “inactive” in each case. Moreover, the Potency result in experiment [13], in experiment [14] and in experiment [15] was “inactive” each time. In addition, the compound was called inactive in experiment [16] and in [17].
Regarding `CCC(C)c1cc([N+](=O)[O-])cc([N+](=O)[O-])c1O` (configuration not stated), the Potency result in experiment [1] is “inactive and 27.3 µM (active)”; in experiment [3] it was “inactive and 13.7 µM (active)”; in experiment [7], “inactive and 611 nM (active)”; in [8], “inactive and 969 nM (active)”. Besides, the Potency entry in experiment [2], in [4], in [5], in experiment [6], in [9] and in experiment [10] was “inactive” throughout. In addition, the Potency entry in experiment [11], in [13], in experiment [14] and in [15] was “inactive” in each case. Also, the result in experiment [18], in [16] and in experiment [17] was inactive.
`c1ccc(P(c2ccccc2)c2ccccc2)cc1`: the Potency result in experiment [1], in experiment [2], in experiment [3], in [4], in [5] and in experiment [6] was “inactive” in each case. The Potency entry in experiment [8], in experiment [9], in experiment [11], in experiment [12], in experiment [13] and in experiment [14] was “inactive” each time. Further, the Potency entry in [15] was “inactive”. Besides, the Potency entry in [10] was “inactive and 3.34 µM (active)”. Moreover, the compound was called inactive in experiment [16] and in experiment [17].
In the case of `CCCCCCCCCCCOC(=O)c1ccccc1C(=O)OCCCCCCCCCCC`, the Potency entry in experiment [1], in [2], in experiment [3], in experiment [4], in [6] and in [7] was “inactive” throughout. For the same compound, the Potency result in [8], in [9], in experiment [11], in experiment [12], in experiment [13] and in experiment [14] was “inactive” in each case. In addition, the Potency result in experiment [19] and in experiment [15] was “inactive” throughout. Further, the compound was classed as inactive in experiment [16] and in [17].
`Oc1ccc(-c2ccccc2)cc1`: the Potency result in experiment [1], in experiment [2], in experiment [3], in experiment [4], in experiment [6] and in experiment [8] was “inactive” each time. For the same compound, the Potency result in [9], in [11], in [12], in experiment [13], in experiment [14] and in experiment [15] was “inactive” throughout. Besides, the Potency in experiment [5] was 30.5 µM (active); in experiment [7], 53.8 µM (active) and 21.7 µM (active). Further, the compound was called inactive in experiment [16] and in experiment [17].
Take `Cc1ccccc1[N+](=O)[O-]`: the Potency result in experiment [1], in [2], in experiment [3], in [4], in [5] and in experiment [6] was “inactive” in each case. In addition, the Potency result in [7], in experiment [8], in [9], in [11], in experiment [12] and in experiment [13] was “inactive” throughout. Further, in experiment [15], the Potency result was “inactive”. Besides, the result in experiment [16] and in experiment [17] was inactive.
Take `CCN(CC)C(=O)SCc1ccc(Cl)cc1`: the Potency entry in experiment [1], in [2], in [3], in experiment [4], in experiment [5] and in experiment [6] was “inactive” each time. Also, the Potency result in [7], in [8], in [9], in experiment [10], in experiment [11] and in [13] was “inactive” throughout. In experiment [15], the Potency result was “inactive”. Besides, the call in [16] and in experiment [17] was inactive.
In the case of `c1ccc(N=Nc2ccccc2)cc1`, the Potency entry in [1], in experiment [2], in [3], in experiment [4], in [5] and in [6] was “inactive” in each case. The Potency entry in experiment [7], in [8], in experiment [9], in experiment [10], in experiment [11] and in experiment [13] was “inactive” throughout. In addition, the Potency result in experiment [15] was “inactive”. For the same compound, the compound was called inactive in experiment [16] and in experiment [17].

The values are drawn from PubChem BioAssay (Tox21).
